Compound activity as filed in PubChem.
The list is not random: actives were taken first. Their share in the collection is about 5.2%.
VDR inhibitor: vitamin D3 receptor (human) inhibition; VDR-SRC2-3 peptide fluorescence polarization, 2 h; Potency, µM, without a hit: max response, negative = inhibition, actives largely listed as inhibitors; 400,000 tested, 0.93% active
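The screen uses fluorescence polarization to detect compounds that interfere with recruitment of the SRC2-3 coactivator peptide to VDR; plates are read after 2 h at room temperature.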
PLK1 PBD inh: blocks phosphopeptide binding to human PLK1 polo-box domain | P53350 | Plk1 PBD binding of FITC phosphopeptide, fluorescence polarization | Potency, µM, without a hit: max response, negative = inhibition, most hits filed as inhibitors | 360,000 tested, 2.8% active; further: series mostly up to about 57 µM; nearly all actives have a fitted effect of over 65% in size
Sfp PPTase inh: blocks B. subtilis Sfp PPTase activity; Q9F4F7; Biochemical Sfp PPTase activity, qHTS; Potency, µM, for inactives: largest response in the series, negative = inhibition, hits mostly inhibitors; 310,000 tested, 3.5% active; AID 1490;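 further: the enzyme is Sfp with the accession as filed and its product quenches rhodamine fluorescence; 0% = enzyme reaction without inhibitor and -100% = no enzyme wells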
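Compounds were incubated with enzyme (final 15 nM) for 15 min at room temperature before substrate addition started the reaction. Fluorescence at 525 nm excitation, 598 nm emission was recorded immediately and after 30 minutes.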
rTrxR1 inhibitor: blocks rat thioredoxin reductase 1; 390,000 tested, 1% active; recombinant rTrxR1, NADPH fluorescence consumption, selenite substrate; Potency, µM (titrated, usually from 114 µM), without a hit: at the top dose activity change, negative = inhibition, actives largely listed as inhibitors; AID 588453; O89049; further: nearly all actives have a fitted effect of over 65% in size
Target sequence (O89049 whole entry, looked up): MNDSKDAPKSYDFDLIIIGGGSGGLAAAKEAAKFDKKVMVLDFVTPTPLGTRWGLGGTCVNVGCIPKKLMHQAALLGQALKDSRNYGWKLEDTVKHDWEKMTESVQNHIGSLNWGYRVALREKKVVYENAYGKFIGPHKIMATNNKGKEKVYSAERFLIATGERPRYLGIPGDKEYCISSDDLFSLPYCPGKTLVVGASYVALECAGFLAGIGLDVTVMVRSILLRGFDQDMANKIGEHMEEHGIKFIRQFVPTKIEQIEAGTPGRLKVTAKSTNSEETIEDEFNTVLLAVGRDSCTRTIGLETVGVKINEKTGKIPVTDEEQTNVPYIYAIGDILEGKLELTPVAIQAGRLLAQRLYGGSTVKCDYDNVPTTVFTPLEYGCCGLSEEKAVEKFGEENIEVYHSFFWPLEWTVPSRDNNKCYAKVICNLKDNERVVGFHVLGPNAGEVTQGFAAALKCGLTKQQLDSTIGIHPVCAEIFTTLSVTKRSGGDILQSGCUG
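Rat TrxR1 (90 nM in the dispensed reagent) was pre-reduced with 400 uM NADPH for 5 min at room temperature, then incubated with compound for 15 min. After 400 uM selenite was added, NADPH fluorescence (Ex 340/Em 450 nm) was followed for 8 min.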
TrxR1 substrate: rat thioredoxin reductase 1 substrate activity. O89049. purified TrxR1 substrate turnover, NADPH consumption readout. Potency, µM (top dose mostly 114 µM), for inactives: top-dose activity change, negative = substrate turnover. 390,000 tested, 0.01% active. AID 588456; further: nearly all actives have a fitted effect of over 50% in size
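Rat TrxR1, dispensed at 90 nM, was prereduced with 400 uM NADPH (final) for 5 min at ~22 deg C, then incubated with compound 15 min before 400 uM selenite. A first-read NADPH fluorescence drop versus no-compound background flagged substrates.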
IDH1 R132H inh: human IDH1 R132H inhibition | IDH1-R132H enzyme, NADPH consumption, diaphorase/resazurin fluorescence | Potency, µM (doses to about 76.6 µM), without a hit: at the highest dose activity change, negative = inhibition, usual class: inhibitors | 390,000 tested, 0.093% active | O75874 | AID 602179; further: nearly all actives have a fitted effect of over 65% in size
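IDH1-R132H (0.5 ug/mL) preincubated 30 min with compound, then NADPH (0.016 mM) and alpha-KG (2 mM) added; 80 min at RT, pH 7.5. Remaining NADPH coupled via diaphorase/resazurin to fluorescence (540/590 nm); concentration-response curves normalized to no-enzyme control.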
TbPYK inh: confirmation of Trypanosoma brucei pyruvate kinase inhibitors. shares compounds with PLK1 PBD inh. recombinant TbPYK, Kinase-Glo ATP luminescence. Potency, µM (top dose mostly 76.9 µM), for inactives: at the top dose activity change, negative = inhibition, most hits filed as inhibitors. 890 tested, 67% active. AID 720569; further: nearly all actives have a fitted effect of over 70% in size
TbPYK ADP-Glo: orthogonal confirmation of Trypanosoma brucei pyruvate kinase inhibitors; 890 tested, 62% active; Potency, µM (titrated, usually from 76.9 µM), inactives show top-dose activity change, negative = inhibition, most hits filed as inhibitors; AID 720584; shares compounds with PLK1 PBD inh; recombinant TbPYK, ADP-Glo luminescence, 60 min; further: nearly all actives have a fitted effect of over 75% in size
Starred values were filed as active, the others as inactive; ? = inconclusive; · = no result shown; [ ] = remark or other dose. The call rests on the fitted dose curve; in most records, active means well fitted curve in the direction sought with a large enough effect; inconclusive means small, poorly fitted or top-dose-only effect, or another doubt; inactive means no such curve, though single readings can be large; an effect the other way counts as inactive or inconclusive. Unless noted, on the % scale 0 is the no-effect control and ±100 the full control effect; potency means the concentration at half of the fitted maximal effect.

SMILES	VDR inhibitor	PLK1 PBD inh	Sfp PPTase inh	rTrxR1 inhibitor	TrxR1 substrate	IDH1 R132H inh	TbPYK inh	TbPYK ADP-Glo
N#CC1=C2SCN(c3ccccc3)CN2C(=O)CC1c1ccccc1Cl (stereo not drawn)	28.2µM*	26.7µM*	1µM*	?	2.2%	8.5%	7.94µM*	5.62µM*
O=c1cnc2cnc(N3CCNCC3)nc2n1CCc1ccccc1	9.0%	·	4.6%	·	·	·	·	·
CC[C@H](C)[C@H](NC(=O)[C@H](CC(=O)O)NC(=O)[C@H](CC(N)=O)NC(=O)[C@@H](NC(=O)[C@H](CCCNC(=N)N)NC(=O)[C@@H](NC(=O)[C@@H](NC(=O)[C@@H](NC(=O)[C@@H](NC(=O)[C@H](CCCCN)NC(=O)[C@@H](NC(=O)[C@H](CC(C)C)NC(=O)[C@@H](NC(=O)[C@H](CCCCN)NC(=O)[C@@H](NC(=O)[C@H](CC(=O)O)NC(=O)[C@H](CC(=O)O)NC(=O)[C@H](CCC(N)=O)NC(=O)[C@@H](NC(=O)[C@H](CCCCN)NC(=O)[C@H](CCC(N)=O)NC(=O)[C@@H](NC(=O)[C@@H]1CCCN1C(=O)[C@@H](N)C(C)C)[C@@H](C)CC)C(C)C)[C@@H](C)O)[C@@H](C)O)[C@@H](C)CC)[C@@H](C)O)[C@@H](C)CC)C(C)C)[C@@H](C)O)[C@@H](C)CC)C(=O)N[C@@H](CO)C(=O)N[C@@H](Cc1cnc[nH]1)C(=O)N[C@H](C(=O)N[C@@H](CCC(N)=O)C(=O)N[C@@H](CO)C(=O)N[C@H](C(=O)N[C@@H](CO)C(=O)N[C@@H](CO)C(=O)N[C@@H](CCCCN)C(=O)N[C@@H](CCC(N)=O)C(=O)N[C@@H](CCCCN)C(=O)O)C(C)C)[C@@H](C)O	2.6%	·	2.2%	·	·	·	·	·
Cc1c(Br)c(O)c(Br)c2sc(=O)oc12	?	26.7µM*	2.82µM*	-25.0%[57.1 µM]	5.4%[57.1 µM]	5.2%	?	?
CCCCCCC1CCC(C(=O)N2CCOCC2)CC1 (stereo not drawn)	-3.8%	-4.5%	-8.9%	-0.9%	-4.9%	-2.3%	·	·
CN1/C(=C/C(=O)C2CCC2)Sc2ccccc21	2.0%	-12.7%	?	-3.4%	-9.4%	-3.7%	·	·
CCOC(=O)c1cnc2ccc(OCC)cc2c1NCc1cccnc1	5.6%	-3.1%	-17.9%	7.3%	11.2%	11.9%	-3.2%	-3.4%
Clc1cccc(Cc2c(-c3ccco3)nc3ccc(Cl)cn23)c1	·	11.9µM*	·	·	·	·	11.2µM*	12.6µM*
CC1(C)CC(=O)C(C(c2ccco2)C2C(=O)CC(C)(C)CC2=O)C(=O)C1	?	6.7µM*	50.1µM*	?	-2.0%	8.3%	11.2µM*	?
CC(C)(O)C1Cc2cc(/C=C/C(=O)O)c(O)cc2O1 (stereo not drawn)	?	2.99µM*	6.31µM*	?	7.5%[57.1 µM]	0.0%	12.6µM*	14.1µM*
Cc1ccc(CCNC(=O)c2cc3sccc3n2Cc2ccc(Cl)cc2)cc1	2.6%	·	·	5.9%	-3.9%	-8.1%	·	·
O=C(Nc1ccc(F)cc1F)c1ccc(-n2cccn2)nc1	-27.1%	-2.3%	1.1%	6.2%[57.1 µM]	15.9%	2.9%	·	·
CCOC(=O)C(=C1Nc2ccccc2N1)n1c(-c2ccco2)nc2ccccc21	·	?	·	·	·	·	-71.9%	35.5µM*
CC(c1nc2ccccc2c(=O)[nH]1)N1CCCN(S(=O)(=O)c2ccc(F)cc2)CC1 (stereo not drawn)	-8.4%	-9.3%	·	9.1%	-6.9%	-3.1%	·	·
O=C(N/N=C/c1ccccc1)c1[nH]ncc1Br	8.0%	-7.7%	13.8%	6.6%[57.1 µM]	4.6%[57.1 µM]	-1.1%	-27.4%	0.7%
O=C1C(=Cc2ccc(F)cc2)CCc2ccccc21	·	-15.1%	·	·	·	·	28.2µM*	9.7%
Cc1ccc(CNC(=O)C2CCN(S(=O)(=O)c3cccs3)CC2)o1	?	-16.3%	17.8µM*	8.91µM*	1.2%	0.8%	?	?
Cc1c(NC(=O)Nc2cccc(C#N)c2)c(=O)n(-c2ccccc2)n1C	-2.4%	3.7%	16.8%	-0.3%	1.0%	1.0%	·	·
Cn1nnc(NC(=S)NC(=O)c2ccc3ccccc3c2)n1	·	-18.1%	·	·	·	-4.8%	·	·
O=C1/C(=C\c2ccncc2)CCc2ccccc21	79.4µM*	-7.6%	·	-10.1%	-3.3%	1.5%	?	7.3%
COc1ccc2oc(C(=O)OCC(=O)N(C)CC(=O)Nc3ccc(F)cc3)c(C)c2c1	22.5%	2.2%	·	1.9%	31.2%	-3.0%	·	·
CCCCCCC(=O)N(O)C1CC(=O)N(c2ccc(F)cc2)C1=O (stereo not drawn)	39.8µM*	26.7µM*	20µM*	3.55µM*	11.7%[57.1 µM]	1.2%	?	?
CCOc1ccccc1N1C(=O)CC(Sc2n[nH]c(-c3ccccc3)n2)C1=O (stereo not drawn)	-10.8%	7.52µM*	35.5µM*	1µM*	6.7%[57.1 µM]	14.9%	7.08µM*	12.6µM*
